# Measurements as given in the supplement of paper PMC8728848.
# The entries come from a sample that favours the strongest signals as a whole.
# Key:
# Assay in all cases: glycan array binding signal (z-score within array); higher = stronger binding
# Conditions in all cases: glycan notation: IUPAC condensed, linker removed
# [1] = biological target: GalNAc(b1-4)GlcNAc(b1-3)GalNAc(b1-4)GlcNAc
# Outline: (§1)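 Glycan array data were curated from 3228 arrays in the Consortium for Functional Glycomics database and kept only where the protein sequence was available. Glycan names were converted to IUPAC-condensed notation, and columns mapping to the same glycan were averaged. The binding signal is a within-array Z-score, averaged across arrays of the same protein sequence at different concentrations or buffers and across linkers. Negative Z-scores can be read as non-binding.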
# [2] = biological target: Glc(b1-4)Glc
# Outline: as §1
# [3] = biological target: GlcA(b1-3)GlcNAc
# Outline: as §1
# [4] = biological target: GlcNAc(b1-2)[GlcNAc(b1-4)]Man(a1-3)[GlcNAc(b1-4)][GlcNAc(b1-2)[GlcNAc(b1-6)]Man(a1-6)]Man(b1-4)GlcNAc(b1-4)[Fuc(a1-6)]GlcNAc
# Outline: as §1
# [5] = biological target: GlcNAc(b1-3)Fuc
# Outline: as §1
# [6] = biological target: GlcNAc(b1-3)Gal(b1-4)GlcNAc
# Outline: as §1
# [7] = biological target: GlcNAc(b1-3)[GlcNAc(b1-6)]Gal(b1-4)GlcNAc
# Outline: as §1
# [8] = biological target: Man(a1-3)[Man(a1-6)]Man(b1-4)GlcNAc(b1-4)GlcNAc
# Outline: as §1
# [9] = biological target: Man(a1-6)Man
# Outline: as §1
# [10] = biological target: Man(b1-4)GlcNAc
# Outline: as §1
# [11] = biological target: Neu5Ac(a2-3)Gal(b1-3)GlcNAc
# Outline: as §1
# [12] = biological target: Neu5Ac(a2-3)Gal(b1-3)[Neu5Ac(a2-6)]GalNAc
# Outline: as §1
# [13] = biological target: Neu5Ac(a2-3)Gal(b1-4)Glc
# Outline: as §1
# [14] = biological target: Neu5Ac(a2-3)Gal(b1-4)GlcNAc(b1-2)[Neu5Ac(a2-3)Gal(b1-4)GlcNAc(b1-6)]Man(a1-6)[Neu5Ac(a2-3)Gal(b1-4)GlcNAc(b1-2)Man(a1-3)][GlcNAc(b1-4)]Man(b1-4)GlcNAc(b1-4)GlcNAc
# Outline: as §1
# [15] = biological target: Neu5Ac(a2-6)Gal(b1-4)GlcNAc(b1-2)Man(a1-3)[GlcNAc(b1-2)Man(a1-6)]Man(b1-4)GlcNAc(b1-4)GlcNAc
# Outline: as §1
# [16] = biological target: Neu5Ac(a2-6)Gal(b1-4)GlcNAc(b1-3)Gal(b1-4)GlcNAc(b1-6)[Gal(b1-3)]GalNAc
# Outline: as §1
# [17] = biological target: Neu5Ac(a2-8)Neu5Ac(a2-3)Gal(b1-4)Glc
# Outline: as §1
# [18] = biological target: Neu5Gc(a2-6)Gal(b1-4)GlcNAc
# Outline: as §1
# [19] = biological target: Neu5Gc(a2-8)Neu5Gc(a2-6)Gal(b1-4)GlcNAc
# Outline: as §1
binder,measurement,setting,value
EULS2 M1 (Oryza sativa) (protein) MVYCRANPNYAMTARNGAVVLAPANPKDEYQHWIKDMRWSTSIKDEEGYPAFALVNKATGQAIKHSLGQSHPVRLVPYNPEVMDESVLWTESRDVGNGFRCIRMVNNIYLNFDAFHGDKYHGGVRDGTDIVLWKLCEGDNQRWKIQPYYILEQKLISEEDLNSAVDHHHHHH,glycan array binding signal (z-score),[1],-0.842
same,glycan array binding signal (z-score),[2],2.81
same,glycan array binding signal (z-score),[3],0.171
same,glycan array binding signal (z-score),[4],2.74
same,glycan array binding signal (z-score),[5],-0.923
same,glycan array binding signal (z-score),[6],0.2
same,glycan array binding signal (z-score),[7],-0.56
same,glycan array binding signal (z-score),[8],3.41
same,glycan array binding signal (z-score),[9],3.16
same,glycan array binding signal (z-score),[10],-0.283
same,glycan array binding signal (z-score),[11],-0.972
same,glycan array binding signal (z-score),[12],0.067
same,glycan array binding signal (z-score),[13],-0.186
same,glycan array binding signal (z-score),[14],-0.305
same,glycan array binding signal (z-score),[15],-0.661
same,glycan array binding signal (z-score),[16],0.283
same,glycan array binding signal (z-score),[17],-0.26
same,glycan array binding signal (z-score),[18],0.007
same,glycan array binding signal (z-score),[19],-0.158
